Screen size: about 85,000 compounds; about 5,100 (6%) were called active. What follows is part of a selection rich in actives, with near analogues and random picks from the rest. Unmarked numbers belong to inactive results.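 Rule for the calls: active = viability at or below 40%; inactive = viability above 40%.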
Experiment: proliferation blockers of H69AR lung cancer cells, primary screen, cell-based, human, 86K library (AID 598);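 note: multidrug resistant small cell line overexpressing MRP-1 efflux transporter; 100% = mean luminescence of untreated control wells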
Details: H69AR lung tumor viability, ATP luminescence, 72 h; at 10 µM; active compounds read low

Row | SMILES | viability
1 | O=C(N/N=C\c1cccc(Br)c1)c1ccccc1-n1cccc1 | 93.7%
2 | CC1CCc2c(sc(NC(=O)c3ccc(Cn4cc(Br)cn4)o3)c2C(N)=O)C1 (stereo not drawn) | 101%
3 | O=C(Nc1ccc(Cl)cc1)c1cc2nc(C3CC3)cc(C(F)(F)F)n2n1 | 79.5%
4 | C=CCOC(=O)C1=C(C)NC(SCC(=O)OCC)=C(C#N)C1c1ccc(C)cc1 (stereo not drawn) | 61.6%
5 | CCCCCCC12CCC(C(=O)O)(CC1)CC2 | 79.3%
6 | COc1cccc(C(=O)c2cc3ccc(O)cc3oc2=O)c1 | 68.4%
7 | Cc1cccc(S(=O)(=O)CC(=O)Nc2nc(-c3ccccc3)cs2)c1 | 99.7%
8 | O=C(COc1ccc(Cl)cc1)NCCSc1ccccc1 | 95.3%
9 | CCOC(=O)C1=C(CSc2nccn2C)NC(=O)NC1c1ccc(OC)cc1 (stereo not drawn) | 82.8%
10 | CCCc1[nH]nc2c1C(c1ccc(OC(=O)c3ccco3)cc1)C(C#N)=C(N)O2 (stereo not drawn) | 97.7%
11 | O=C(CSc1nnnn1-c1ccccc1)NCc1ccco1 | 80%
12 | Brc1ccc(-c2nnc(-c3ccccc3)o2)o1 | 90%
13 | Cc1ccc(NC(=O)N2CCC(O)(c3cccnc3)CC2)cc1 | 78.4%
14 | CC[C@]1(O)CC2CN(CCc3c([nH]c4ccccc34)[C@@](C(=O)OC)(c3cc4c(cc3OC)N(C=O)[C@H]3[C@@](O)(C(=O)OC)[C@H](OC(C)=O)[C@]5(CC)C=CCN6CC[C@]43[C@@H]65)C2)C1 (stereo partly drawn) | 31.9% (active)
15 | CCn1c(=O)cc(OCC(=O)NCCCN2CCN(c3cccc(Cl)c3)CC2)c2ccccc21 | 43.8%
16 | Cc1nn(C)c(C)c1S(=O)(=O)N1CCc2ccccc21 | 95.6%
17 | Cc1cccc(C)c1OC(=O)CSc1nnc(-c2ccccc2)o1 | 98.4%
18 | CCOC(=O)CSc1nnc(-c2ccncc2)o1 | 95.7%
19 | CN(C)c1ccnc2sc3c(=O)n(-c4ccc(Cl)cc4)cnc3c12 | 80.8%
20 | C/C(=N\NC(=O)c1ccc(C)cc1)C1C(=O)c2ccccc2C1=O | 78.5%
21 | NC1=NC(=O)C2(COC(c3ccccc3Cl)OC2)S1 (stereo not drawn) | 92.6%
22 | Cc1cc(NC(=O)CN2CCCC(C)C2)n(-c2nc3ccccc3s2)n1 (stereo not drawn) | 62.1%
23 | CC1CCc2c(sc3nc4n(c(=O)c23)CCS4)C1 (stereo not drawn) | 80.8%
24 | CCOc1ccc(NC(=O)CN(C)CC(=O)Nc2cccc(Cl)c2C)cc1OCC | 48.5%
25 | O=C(COC(=O)c1ccc(Oc2ccccc2)cc1)Nc1nnc(-c2ccccc2)o1 | 58.7%

Row | SMILES | viability
26 | Cc1cc(C(=O)Nc2c(C)n(C)n(-c3ccccc3)c2=O)cs1 | 110%
27 | Cc1nc2ccc(C(=O)N3CCN(c4ccccc4)CC3)cc2s1 | 91.5%
28 | COc1ccc(NC(=O)CCN2CCCC2)c(OC)c1 | 94.6%
29 | C/C=C/C(=O)OCC(=O)Nc1ccc(F)cc1Cl | 98.4%
30 | COc1cccc(NC(=O)Cc2ccc(C)cc2)c1 | 97.9%
31 | CCCc1nc2ccccc2c(=O)n1/N=C/c1ccc(O)c(O)c1 | 15.8% (active)
32 | COc1ccc(C)cc1NC(=O)CCS(=O)(=O)c1cccc2nonc12 | 89%
33 | O=C(Nc1ccc(Cl)cn1)Nc1cccs1 | 98.4%
34 | COc1cc(OC)c(-n2c(C)cc(C=O)c2C)cc1Cl | 104%
35 | FC(F)(F)c1nnc2ccc(N3CCN(c4ccccc4)CC3)nn12 | 92.5%
36 | CCN(CC)C(=O)CSc1nc2ccccc2o1 | 91.7%
37 | COc1ccc(N2CCN(CCNC(=O)CCN3C(=O)COc4ccccc43)CC2)cc1 | 86.1%
38 | Cc1ccccc1-n1c(C)cc(/C=C2\NC(=O)NC2=O)c1C | 85.6%
39 | CC1=NN(c2cccc(Cl)c2)C(=O)C12CC(C)=C(C)CS2 (stereo not drawn) | 26.9% (active)
40 | COC(=O)Nc1ccc(S(=O)(=O)N2CCN(CCN3C(=O)C4C5C=CC(C5)C4C3=O)CC2)cc1 (stereo not drawn) | 79.9%
41 | Cc1[nH]n(-c2cccc(Cl)c2)c(=O)c1/C=N/n1c(C)nc2ccccc2c1=O | 29.1% (active)
42 | COc1ccccc1NC(=O)CSc1nnc(C)n1CC1CCCO1 (stereo not drawn) | 113%
43 | Cc1cccc(C)c1NC(=O)CSc1nnc(-c2ccccc2)n1Cc1ccc2c(c1)OCO2 | 72.2%
44 | COc1ccccc1Nc1nc(N)nc(CN(C)C2CCCCC2)n1 | 87.4%
45 | COC(=O)c1ccc(/C=N\n2c(C)nnc2C)cc1 | 99.6%
46 | Fc1ccc2nc(Nc3nc4c(s3)CCCC4)sc2c1 | 36.1% (active)
47 | Cc1cccc(N2CCN(S(=O)(=O)c3ccc4[nH]c(=O)c(=O)[nH]c4c3)CC2C)c1 (stereo not drawn) | 98.9%
48 | Cc1ccc(N(CC(=O)Nc2cccc(N(C)S(C)(=O)=O)c2)S(C)(=O)=O)cc1 | 85.4%
49 | CC(=O)C1=C(C)NC(=O)NC1c1cc(Br)ccc1OCC#N (stereo not drawn) | 97.1%
50 | O=[N+]([O-])c1ccc(Oc2ccc(F)cc2Br)c2ccncc12 | 17.6% (active)

Row | SMILES | viability
51 | CCCCN(CC)CCCNC(=O)CS(=O)(=O)Cc1nc(-c2cccc(OC)c2)oc1C | 88.1%
52 | NC(=O)c1sc2nc3c(c(-c4ccccc4)c2c1N)CCC3 | 73.2%
53 | CN(C)c1nc(N)nc(CSc2ccccn2)n1 | 91%
54 | COc1ccccc1NC(=O)/C=C/C(N)=O | 2.11% (active)
55 | CCOC(=O)CN(Cc1ccc(OC)c(OC)c1)S(=O)(=O)c1ccc(OC)cc1 | 87.8%
56 | COc1ccc(-c2nnc(SCc3cccnc3)o2)cc1 | 53.3%
57 | O=C(c1cccc2ccccc12)N1CCN(c2ccccc2F)CC1 | 56%
58 | COC(=O)Nc1c(C)n(C)n(-c2ccccc2)c1=O | 99.9%
59 | Cc1cc(NC(=O)c2cc(-c3cccs3)on2)nn1Cc1ccc(Cl)cc1 | 26.1% (active)
60 | Cc1cccc(C(=O)Nc2ccccc2N2CCN(c3ccc(F)cc3)CC2)c1 | 89.6%
61 | Cc1nc2ccccc2n1C(=O)N1CCOCC1 | 82.5%
62 | O=c1oc2cc(O)ccc2cc1-c1ccc(F)cc1 | 88.7%
63 | CCOC(=O)C1=C(C)N=c2s/c(=C\C(=O)OC)c(=O)n2C1c1ccc(OC)cc1 (stereo not drawn) | 10.6% (active)
64 | O=C(CC(O)(C(F)(F)F)C(F)(F)F)Nc1ccc(Cl)c(Cl)c1 | 1.49% (active)
65 | c1nnc2c3c4c(sc3ncn12)CCC4 | 39% (active)
66 | Cc1ccc(S(=O)(=O)N2CCN(S(=O)(=O)N3CCOCC3)CC2)cc1 | 93.1%
67 | CC(C)(C)c1ccc(C(=O)NCC(=O)OCN2C(=O)c3ccccc3C2=O)cc1 | 104%
68 | CCCn1c(C(O)c2cc(OC)ccc2OC)nc2ccccc21 (stereo not drawn) | 95.3%
69 | O=C(CCN1c2ccccc2Sc2ccccc21)Nc1ccccc1 | 70.8%
70 | CCOC(=O)c1c(C)nc2c(c1C)c(=O)oc1ccccc12 | 98.3%
71 | CCOc1ccccc1NC(=O)C1CCCN(C(=O)Nc2ccccc2)C1 (stereo not drawn) | 61.5%
72 | CCOc1ccc(S(=O)(=O)Nc2ccc(S(=O)(=O)Nc3cc(OC)ccc3OC)cc2)cc1 | 74.9%
73 | CCCCc1nnc(NC(=O)CSc2nc(C)cc(=O)[nH]2)s1 | 92.2%
74 | O=C(Nc1ccccc1-c1nnn(CC(=O)N2CCCc3ccccc32)n1)c1cccc(Cl)c1 | 102%
75 | Cc1cccc(N(CC(=O)N2CCOCC2)S(C)(=O)=O)c1 | 98%

Row | SMILES | viability
76 | CC(Nc1nc(N2CCCC2)nc2ccccc12)c1ccccc1 (stereo not drawn) | 12.4% (active)
77 | NNC(=O)C1CCCn2c1nc1sc3c(c1c2=O)CCCC3 (stereo not drawn) | 91.5%
78 | COc1ccc(-c2c3c(=O)n(C)c(=O)n(C)c3cn2-c2cccc(OC)c2)cc1 | 71.5%
79 | COc1ccc(-n2c(C)nc3c(cnn3-c3ccccc3)c2=O)cc1 | 19.6% (active)
80 | Cc1cc2c(c(=O)n1Cc1ccco1)C(c1ccccc1)C(C#N)=C(N)O2 (stereo not drawn) | 70%
81 | O=C(CSc1nnc(-c2cccs2)n1-c1ccccc1)N1CCN(C(=O)c2ccco2)CC1 | 81.3%
82 | N/C(=N\OC(=O)Nc1ccc(Cl)c(Cl)c1)c1ncc(C(F)(F)F)cc1Cl | 19.4% (active)
83 | COc1ccc(NC(=O)C2C3C=CC(C3)C2C(=O)NCc2ccccn2)c(OC)c1 (stereo not drawn) | 93.1%
84 | N=c1c2c3c(sc2ncn1CCCN1CCOCC1)CCCCC3 | 71%
85 | Cc1ccc(OCC(=O)N/N=C\c2ccco2)c(C)c1 | 93.4%
86 | Cc1ccoc1C(=O)Nc1cccc(Oc2ccccc2)c1 | 112%
87 | CNc1nc(SC)nc(N(C#N)CC(=O)OC)n1 | 92.4%
88 | O=C(CCN1CCc2ccccc2C(O)(c2ccccc2)C1)c1ccc2c(c1)OCCO2 (stereo not drawn) | -0.08% (active)
89 | O=C(O)CSCC(=O)Nc1cccc(C(F)(F)F)c1 | 96.6%
90 | O=C(NCc1cccnc1)Nc1ccccc1F | 98.8%
91 | Cc1ccc(C(=O)NCC2CCCO2)o1 (stereo not drawn) | 93.7%
92 | CCN(CC(=O)NCc1cccs1)c1nnnn1-c1ccccc1 | 14% (active)
93 | COc1ccc(C)c(Cn2c(-c3nonc3N)nc3ccccc32)c1 | 21% (active)
94 | COC(=O)c1ccc(CSc2nnc(NC(C)C)s2)cc1 | 98.2%
95 | COc1ccc(Cl)cc1C(=O)NCc1cn(C)nc1C | 86.1%
96 | c1ccc(-n2ncc3c2ncn2c(C4CCCCC4)nnc32)cc1 | 105%
97 | O=C(NCc1ccco1)c1nc(-c2ccccc2)n(-c2ccccc2)n1 | 75%
98 | CC1=C(C(=O)Nc2ccccc2)C(c2ccco2)C(C#N)=C(SCC(N)=O)N1 (stereo not drawn) | 91%

Reference: PubChem BioAssay AID598 (SRMLSC, 2007)
